PubChem BioAssay (NCI)
Compounds without any hit were thinned out: in the full panel of roughly 83,000, 20% have a hit.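 Treatment: one concentration, 48 hours, 96-well format. Scoring: percent growth, with anything below 10 considered active.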 A number with no mark means an inactive call. Activity calls are given as the source filed them.

Legend:
Assay in all cases: NCI-60 one-dose screen, 48 h (100 = growth as untreated, 0 = no growth, -100 = all killed)
Conditions in all cases: 10 µM unless noted
[1] = test system: NCI-H23 lung
[2] = test system: NCI-H226 lung
[3] = test system: NCI-H322M lung
[4] = test system: HOP-62 NSCLC
[5] = test system: NCI-H460 lung
[6] = test system: HOP-92 NSCLC
[7] = test system: NCI-H522 lung
[8] = test system: A549/ATCC NSCLC
[9] = test system: 786-0 renal
[10] = test system: DU-145 prostate
[11] = test system: K-562 leukemia
[12] = test system: MALME-3M melanoma
[13] = test system: MDA-MB-231 breast
[14] = test system: RXF 393 renal
[15] = test system: SF-268 CNS
[16] = test system: SF-295 CNS
[17] = test system: SF-539 CNS
[18] = test system: UACC-257 melanoma
[19] = test system: M14 melanoma
[20] = test system: COLO 205 colon

Row | Structure (SMILES) | growth [1] | growth [2] | growth [3] | growth [4] | growth [5] | growth [6] | growth [7] | growth [8] | growth [9] | growth [10] | growth [11] | growth [12] | growth [13] | growth [14] | growth [15] | growth [16] | growth [17] | growth [18] | growth [19] | growth [20]
1 | COc1ccc(-c2nc(C#N)c(NCC(c3ccco3)N3CCCC3)o2)cc1 (stereo unspecified) | 53.7% | 101% | 43.3% | 47.1% | 24.1% | 58.2% | 30.6% | 43.7% | 34% | 49.2% | 20.6% | 51.2% | 77.8% | 14.8% | 52.3% | 24.2% | 23.7% | 55.2% |  | 
2 | C=CCn1c(SCC(=O)Nc2ccc(C(=O)/C=C/c3cc(OC)c(OC)c(OC)c3)cc2)nnc1-c1ccc(Cl)cc1 | 23% | -4.38% (active) | 56.1% | 25% | 22.9% | 75% | -13.1% (active) | 28.9% | 15.5% | 10.8% | 9.24% (active) | 66.2% | 35.5% | -42.4% (active) | 19.8% | 38.9% | 17.2% | 51.3% | 12.6% | 
3 | COc1ccc(Cl)c([N+](=O)[O-])c1 | 98.5% | 101% | 98.8% | 93.4% | 108% | 98% | 95.7% | 99.6% | 99.2% | 108% | 99.8% | 106% | 102% | 108% | 104% | 98% | 91.9% | 111% | 96.3% | 
4 | COC(=O)c1ccc2c(c1)n(Cc1ccc3ccccc3c1)c[n+]2Cc1ccc2ccccc2c1 | 34.6% | 61.3% | 57.2% | 63.8% | 28.6% | -10.7% (active) | 26.3% | 75% | 70.3% | 72.5% | 20.6% | -4.4% (active) | 28.5% | 69.3% | 40.9% | 58.7% | 65.7% | 42% | 14.1% | 
5 | N#Cc1ccc(N2Cc3cc(Cl)ccc3OC3=C2C(=O)N(Cc2ccc(F)cc2)C3=O)cc1 | 3.56% (active) | 92.6% | 96.3% | 52% | 23.6% | -64.1% (active) | -63.2% (active) | 68.5% | -90.5% (active) | -91.8% (active) | -21.6% (active) | -72.3% (active) | -0.424% (active) | -56.8% (active) | -58.4% (active) | 66.6% | -65.7% (active) | -64% (active) | -68.4% (active) | 
6 | C=C1C(=O)O[C@H]2[C@H]1CC/C(COC(=O)CCCCCCC(=O)OC/C1=C/CC[C@@]3(C)O[C@H]3[C@H]3OC(=O)C(=C)[C@@H]3CC1)=C\CC[C@@]1(C)O[C@@H]21 | 25.1% | 65.2% | 99.5% | 83.6% | 77.7% | 34% | -81% (active) | 97.2% | 20.9% | 40.4% | 2.63% (active) | -2.86% (active) | -1.66% (active) | -72.8% (active) | 54.2% | 94.9% | 21.1% | 70.7% | 30.6% | 
7 | COc1cc2c(cc1OCCCOc1cc3c(cc1OC)C(=O)N1CC(F)(F)C[C@H]1C=N3)N=C[C@@H]1CC(F)(F)CN1C2=O | 5.01% (active) | -20.1% (active) | 29% | 11.1% | 7.32% (active) | -35.4% (active) | -26.4% (active) | 36.1% | -22.8% (active) | 17% | 9.11% (active) | -57.6% (active) | 16% | -65.5% (active) | 30.4% | 8.54% (active) | -27.9% (active) | 34.9% |  | 
8 | Cc1c(Br)cccc1NC(=O)c1sc2nc3c(cc2c1N)CN(Cc1ccccc1)CC3 | 40.7% | 23.7% | 41.2% | -2.37% (active) | 6.71% (active) | 30.2% | -0.487% (active) | 21.4% | 35.1% | 17.8% | 7.49% (active) | 32.8% | 22.7% | 6.25% (active) | 31.7% | 18.8% | -4.32% (active) | 67.7% | 0.627% (active) | -4.67% (active)
